Measured values from ChEMBL document CHEMBL4513216, “Probing the Open Global Health Chemical Diversity Library for Multistage-Active Starting Points for Next-Generation Antimalarials” (ACS Infect Dis, 2020).
Screen size: about 69,000 compounds; about 8,600 (12%) showed an effect of 50% or more. Many of the other results were omitted from the sample, so strong results are more common in it than they were.

System: Plasmodium berghei
Experiment: Screen against P. berghei liver stage (PbLuc), transformed with Luciferase, at 10uM
Type: functional, HepG2
Details: tested at 10 uM

SMILES | INHIBITION [%]
O=C(Cn1cc(-c2ccccc2)cn1)N1CCNC1=O | -7.53
Cc1cnn(CCNCc2nnc(C3CC3)o2)c1 | 21.2
CC(C)c1nnc2n1CCN(C(C(N)=O)c1ccc(F)cc1)C2 (stereo not given) | 20
CCCc1nc(C)cc(NCCc2nnc(N)s2)n1 | -16.9
CCCc1n[nH]c(C2CN(C(=O)c3ccc[nH]3)CCO2)n1 (stereo not given) | 27.8
COCCC1COC2(CCN(C(C)=O)CC2)C1 (stereo not given) | 20.1
Cc1ccc(C(=O)N2CCCC(Nc3ccc(F)cc3)C2)cc1 (stereo not given) | 36
CCn1cc(Br)c(C(=O)NCc2cnn(C)c2)n1 | -13.2
O=C1CCCC2=Nc3nonc3NC(c3ccc(Cl)cc3Cl)C12 (stereo not given) | 57.8
O=C(CCC1CCCC1)N1C[C@@H]2CC[C@H]1CN(Cc1ccncc1)C2 | 27.6
Cc1nc(NCCSc2cnn[nH]2)c2c(C)noc2n1 | 1.56
O=C(CCc1ccccn1)NC1CCN(c2cccc(Cl)c2)C1 (stereo not given) | 46.4
CNC(=O)c1ccccc1NCc1ncnn1C | 20
CC1CCCN(CCNC(=O)c2ccn(-c3ccccc3)n2)C1 (stereo not given) | 29.4
CC(C)c1ncncc1C(=O)N1CCN(Cc2cccnc2)CC1 | 31.9
COc1ncccc1-c1cc(C(=O)NC2CC2)ccn1 | -68.7
Cc1cc(C(=O)N2Cc3ccccc3OC3(CCOCC3)C2)nc(N)n1 | 52.9
O=C(CCn1cncn1)N1C[C@@H]2CC[C@H]1CN(Cc1cccnc1)C2 | 14.3
CC(C)(C)S(=O)(=O)c1ccc(N2CCC(n3ccnc3)CC2)cn1 | 34.5
Cc1ccc(CN2CCc3[nH]nc(C(=O)N4CCNC(=O)C4)c3C2)s1 | 18.7
Cc1ccc(NC2CCN(C(=O)c3ccc(C)o3)CC2)nn1 | 51.65
COc1ccc(CNC(Cc2cccs2)c2nc(C)c(C)s2)cc1OC (stereo not given) | 30.4

SMILES | INHIBITION [%]
c1ccc(CCN2CCN(C3CCOC4(CCOCC4)C3)CC2)nc1 (stereo not given) | 7.24
CNC(=O)[C@H]1C[C@@H]2CCN(CCc3ccccc3)C[C@@H]2O1 | 18.3
CC(SCc1cc(Br)cc2cccnc12)C(N)=O (stereo not given) | 58.1
COCc1nn(C)c2c1CCN(Cc1cnn(C)c1)C2 | -17.1
CN(C)CCN1CCOCC2(CCCN(C(=O)Cc3ccccc3)C2)C1 (stereo not given) | 29
CCNC(=O)NCc1nn(CCN2CCCC2)c(=O)c2ccccc12 | 47.7
CCN(CC1COc2ccccc2O1)C(=O)C1=NN(C)C(=O)CC1 (stereo not given) | 50.8
O=C(NCc1cccnc1)c1ccc2nccn2c1 | 32.5
COC(=O)CN(C(=O)c1ccc(-n2ccnc2)cc1)C1CC1 | 6.23
Cc1nc(-c2cccnc2)ncc1C(=O)N1CCC(C(C)N(C)C)CC1 (stereo not given) | 70.4
CCn1cnnc1CNC(=O)NC(C)c1ccccn1 (stereo not given) | 57.8
CS(=O)(=O)CCSCc1ccc(Br)c(F)c1 | 50.7
CN1CCN(C)C(c2nnc3ccc(C(=O)N4CCOCC4)cn23)C1 (stereo not given) | 8.03
Cc1ncsc1C(=O)OCCN1CCCCCC1=O | -60.9
CN1CC[C@H](N(Cc2ccccc2)Cc2ccccc2)C[C@H](O)C1 | 32.1
O=S(=O)(c1ccc(F)cc1)N1CCN(CCCn2ccnc2)CC1 | -49.3
CC(=O)c1ccc(C(=O)N2CCC(c3cc(O)nc(C)n3)CC2)s1 | 8.24
Cc1nnc(N2CC[C@@H](OCC3CC3)[C@@H](Cc3ccccc3)C2)s1 | 92.5
CCc1nc(C2CCCN2Cc2cc(C)nc3ccccc23)no1 (stereo not given) | 60.75
CCn1nc(C)c2ncnc(N(C)Cc3ccco3)c21 | 52.4
CN(C)C(=O)N1CCCC(C(=O)N(C)CCCc2cnn(C)c2)C1 (stereo not given) | 47.7
Cc1nn(C)c(N(C)C)c1CNC1CCOc2ccccc21 (stereo not given) | -5.05

SMILES | INHIBITION [%]
CN(C)C[C@H]1OC[C@@H]2CCN(C(=O)NCc3cccc(F)c3)C[C@@H]21 | 61.9
COCCN(C)C[C@@H]1CN(c2nc(C)cc(C)n2)C[C@@H]1CO | 32.2
Cc1ccc(CN2CCC[C@]3(C(=O)O)CN(c4ncccn4)C[C@@H]3C2)o1 | 15.9
Cc1ccc2c(c1)SCC(=O)N2Cc1noc(C2CCCO2)n1 (stereo not given) | 14.9
c1ccc(CCN2CCN(c3ccc4nncn4n3)CC2)cc1 | 60.9
O=C(CN1CCOCC1)N(c1ccccc1)c1ccccc1 | 78.8
Cc1cn[nH]c1C1CCCCN1C(=O)CCc1ccc(F)cc1 (stereo not given) | 2.6
CCN1CC2(CCC1=O)CCN(C(=O)c1ccc(Cl)cc1O)CC2 | 36.8
Cc1cc(F)ccc1CNCCn1cccn1 | 30.1
CC(=O)NCC(=O)N1CCC2(CC1)CN(c1cccnc1)C(=O)CO2 | 17.1
CC1(c2ncc(CN3CCN(c4ccccn4)CC3)cn2)CCCCO1 (stereo not given) | -16.85
COc1cc(F)c(S(=O)(=O)Nc2cnc(O)cc2C)cc1OC | -3.83
COCCNC(=O)c1nc(NS(=O)(=O)c2ccccc2)sc1C | 17.7
COc1ccc(N2CCN(Cc3nc(CSC)no3)C(C)C2=O)cc1 (stereo not given) | -0.55
Cc1ccc(=O)n(CC2(O)CCN(Cc3ccoc3)CC2)n1 | -59.9
Cn1c(-c2ccccc2Cl)nc2cc(C(=O)NCCOCCO)cnc21 | -50.7
CC(C)(C)c1noc(CCC(=O)N2CCN(Cc3ccco3)CC2)n1 | 19.9
O=C(Nc1ccc(-n2cccn2)cc1)N1CCOCC(O)C1 (stereo not given) | 53.6
O=C(c1ccoc1)N1CCC2(CCC(=O)N2Cc2ccncc2)CC1 | 43.8
Cc1cn2c(n1)CCC(NC(=O)c1[nH]ncc1Br)C2 (stereo not given) | 40
OCCOc1ccc(NCc2cccc3[nH]ccc23)cn1 | 68.2
COc1cc2c(cc1C1CC(=O)NCc3nc(N(C)C)sc31)CCC2 (stereo not given) | 27.6

SMILES | INHIBITION [%]
CCc1cnccc1C(=O)NC1CCN(C(=O)C2CCCCC2)CC1 | 38.7
Cn1nc(C(C)(C)C)cc1NC(=O)Cn1ccnc1 | 11.2
Cc1noc(C)c1CNCC1(COc2cccnc2)C[C@@H](O)[C@@H](O)C1 (stereo not given in full) | 27.5
CN(C)C(=O)C1CN(Cc2cscn2)CCN(S(C)(=O)=O)C1 (stereo not given) | 37
CCNC(=O)[C@@H]1C[C@@H](N)CN1C(=O)c1[nH]c2ccccc2c1CC | 11.5
[O-][S+](Cc1c(F)cccc1Cl)Cc1nnnn1C1CC1 (stereo not given) | 19.8
CN(C)c1nc2ncc(Cl)cc2cc1C#N | -8.35
O=C(CCc1ccccc1)N1CCCCC1C1OCCO1 (stereo not given) | 72.1
CC(C)Cn1cc(NC(=O)N2CCCC2)cn1 | -37.8
CCN1CCC(NC(=O)CN2CCCCC2Cn2cncn2)CC1 (stereo not given) | -36.1
CCCc1nnc(NC(=O)NC(CCO)c2cccs2)s1 (stereo not given) | -26.8
CCN(Cc1cnn(C)c1)C[C@H]1CC[C@@H](Cc2cccc(C#N)c2)O1 | -15.7
Cn1ccnc(Nc2ccc3c(c2)CCN3C(=O)c2ccoc2)c1=O | -21.6
O=C(c1cncnc1)N1Cc2ccccc2OC2(CCOCC2)C1 | -33.4
Cc1n[nH]c(C)c1CCC(=O)N[C@@H]1CCC[C@@H](Oc2ccccc2)[C@@H]1O | -18.8
COCCCNC(=O)Nc1ccc(-n2cncn2)c(C(F)(F)F)c1 | -37.55
Cc1ccc(N2CCN(CC3CC3)C3(CCN(C(C)C)CC3)C2=O)cn1 | 27.5
Cc1csc(N2CCN(CC(=O)NCc3ccccn3)CC2C)n1 (stereo not given) | -19.605
O=C1Nc2ccccc2/C1=C1\CCCCCN1 | -2.09
CN(CCCO)Cc1cc(Cl)ccc1OCC(O)CN1CCCCCC1 (stereo not given) | -50.7
CC(C)Oc1ccc(CNC(=O)CC(F)(F)F)cc1F | -4.69
Cc1nnc(CN(Cc2cccc3c2OCO3)CC2CCCO2)n1C (stereo not given) | -31.5

SMILES | INHIBITION [%]
Cn1cc(-c2cc(C(=O)N3CCOCC3)c3ccc(F)cc3n2)cn1 | -27.5
O=C(NCc1cn2c(n1)CN(Cc1cccnc1)CC2)C1CCC1 | 26.3
CC(CCc1ccc(O)cc1)NC1CCN(S(C)(=O)=O)CC1 (stereo not given) | 55.5
CCOC(=O)c1n[nH]cc1-c1cncn1CCn1nc(C)c(C)c1C | 12.3
O=C(c1cnc(O)cn1)N1CCCC1c1nc2cc(F)ccc2[nH]1 (stereo not given) | 17.5
Cc1cc(C)nc(NCCC(=O)Nc2ccc(Cn3cncn3)cc2)n1 | 55.1
O=C(NCCNc1ncccn1)C1CC(=O)N(C2CCCC2)C1 (stereo not given) | 21.6
CCN(CC)c1ccc(NS(=O)(=O)c2cncc(F)c2)cn1 | 46.8
CCC(C)CNc1ccc2oc(COC)nc2c1 (stereo not given) | -23.2
Fc1ccccc1-c1nnn(CCCc2nn[nH]n2)n1 | 78.8
Cc1nc(CN(C)C(=O)Nc2cccc(C)c2C)no1 | 28.1
Cc1cc(CN2CCc3nn(C(C)C)c(=O)cc3C2)no1 | 35.1
CN(C)CC1(O)CCCN(C(=O)CCc2nc3cccnc3n2C)C1 (stereo not given) | 8.64
CC(=O)N1CCN(C(=O)Cc2cnc(-c3c(Cl)cccc3Cl)s2)CC1 | 13.8
O=C(C1CN(c2ncc(F)cn2)CC12CCOCC2)N1CC=CC1 (stereo not given) | 37.8
CCCNC(=O)[C@@H]1CCCN1[C@@H](C(=O)NC)C1CC1 | -20.8
CCOCc1cnc2n1CCN(Cc1nc(C)cs1)C2C (stereo not given) | 41
O=C(c1nn[nH]c1Nc1ccc(Cl)cc1)N1CCSCC1 | 11.8
Cc1cc(C)n(CC2CN(CC(=O)NC3CCCC3)CCO2)n1 (stereo not given) | 0.706
COc1ncccc1CNC(=O)c1ccc(C)[nH]c1=O | 20.5
COCCC(=O)N1CCC2(COCc3cnc(N4CCOCC4)nc32)C1 (stereo not given) | 34.7
COc1c(CNC2CCc3cc(Cl)ccc32)c(C)nn1C (stereo not given) | 59
